# Compound activity (PubChem)
# HT1080-NT tox = kills 2HG-producing HT-1080-NT fibrosarcoma cells | Potency, µM (series often up to 46.1 µM), for the others: at the highest dose activity, negative = less viability, hits mostly cytotoxic | 360,000 tested, 1.6% active | HT-1080-NT fibrosarcoma viability, CellTiter-Glo ATP luminescence, 48 h;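 further: NT is the 2HG producing partner of a matched IDH1 knockdown line; 0% = DMSO-treated cells and -100% = media-only wells without cells; nearly all actives have a fitted effect of over 55% in size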
#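 HT-1080-NT fibrosarcoma cells (2HG-overproducing), 750 cells/well in RPMI with 5% FBS, dosed after 2 h and incubated 48 h at 37C. CellTiter-Glo luminescence normalized to DMSO and no-cell wells; concentration-response curves fitted and classed.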
# KB-3-1 cytotox = KB-3-1 parental cell cytotoxicity | KB-3-1 viability, CellTiter-Glo ATP luminescence, 72 h | Potency, µM (series often up to 46.1 µM), actives largely listed as cytotoxic | 400,000 tested, 1.4% active; further: on the % scale 0 is the no-effect control and ±100 the full control effect; nearly all actives have a fitted effect of over 60% in size
#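 KB-3-1 cells, DMEM (no phenol red) + 10% FBS; compound by pin transfer, 72 h, 37 °C. Readout: CellTiter-Glo luminescence after 10 min. Data normalized, curve-fitted.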
# HT1080 IDH1KD tx = HT-1080 IDH1 knockdown cell toxicity (counter line); HT-1080 IDH1 knockdown viability, ATP luminescence, 48 h; Potency, µM (top dose mostly 46.1 µM), inactives show top-dose activity, negative = toxicity, most hits filed as cytotoxic; 360,000 tested, 2% active;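 further: 0% = DMSO wells and -100% = cell-free medium wells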
#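 Assay cells: HT-1080 with IDH1 knockdown, 750 per well, RPMI/5% FBS. Exposure: 48 h at 37 °C following 2 h pre-incubation. Read: CellTiter-Glo luminescence; fitted concentration-response, curve class assigned.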
# SW480 rereplic = DNA re-replication induction in SW480 cells; SW480 DNA re-replication, Hoechst DNA content imaging, 48 h; Potency, µM (highest dose often 46.1 µM), for inactives: at the top dose re-replication activation, actives largely listed as activators; 340,000 tested, 1.8% active; AID 624297; further: % of control where 0% means no effect; nearly all actives have a fitted effect of over 55% in size
#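 DNA re-replication was detected as more nuclei of elevated Hoechst intensity after 48 hr exposure to compound (23 nL pinned per well of 250 cells).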
# MCF10A rerep = DNA re-replication induction in MCF 10a cells; MCF 10A DNA re-replication, Hoechst nuclear intensity, 48 h; Potency, µM (top dose mostly 46.1 µM), without a hit: at the highest dose activity, positive = re-replication, hits mostly activators; 350,000 tested, 2.9% active; AID 624296; further: % of control where 0% means no effect; nearly all actives have a fitted effect of over 50% in size
# KB-V1 cytotox = kills drug-selected multidrug resistant KB-V1 cells. KB-V1 MDR cells viability, CellTiter-Glo, 72 h. 400,000 tested, 3.4% active. Potency, µM (series often up to 46.1 µM), usual class: cytotoxic. AID 1347076; further: on the % scale 0 is the no-effect control and ±100 the full control effect; nearly all actives have a fitted effect of over 60% in size
#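 Drug-selected KB-V1 cells, grown in DMEM lacking phenol red with 10% FBS, receive compound titrations; after three days at 37 degrees C, surviving cell ATP is quantified by CellTiter-Glo luminescence and responses normalized and curve-fitted.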
# An asterisk follows results filed as active; i = inactive; ? = inconclusive; · = not tested or not shown; [ ] = remark or other dose. In the library only some 8% were active in any assay of this set; here they are far more common. The call rests on the fitted dose curve; in most records, active means well fitted curve in the direction sought with a large enough effect; inconclusive means small, poorly fitted or top-dose-only effect, or another doubt; inactive means no such curve, though single readings can be large; an effect the other way counts as inactive or inconclusive. Potency means the concentration at half of the fitted maximal effect.
SMILES,HT1080-NT tox,KB-3-1 cytotox,HT1080 IDH1KD tx,SW480 rereplic,MCF10A rerep,KB-V1 cytotox
COc1ccc(C2CC(=O)N(Cc3cccc(C)c3)c3c2c(C)nn3-c2nc(C)cc(C)n2)c(OC)c1 (stereo not given),·,i,·,·,·,i
COc1ccc(C(=O)NCc2nnc(SCC(=O)Nc3ccccc3)n2-c2ccc(F)cc2)cc1,·,i,·,·,·,i
O=C(CN1C(=O)COc2ccc(S(=O)(=O)N3CCCC3)cc21)N1CCN(c2ccccc2F)CC1,·,i,·,·,·,i
Cc1cccc(-n2ncc3c(N4CC(C)CC(C)C4)ncnc32)c1 (stereo not given),29.9%,i,14.8%,-1.9%,29.3%,i
O=C(NCCCn1ccnc1)c1ccc(Br)s1,13.4%,i,6.3%,2.4%,17.6%,i
N#Cc1c(SCC(=O)Nc2nc3ccc(Br)cc3s2)sc2c(O)cc(=O)[nH]c12,-4.8%,i,-13.6%,11.6µM*,14.7%,?
COc1ccccc1NC(=O)CSc1nc(C)c2c(c1C#N)CCCC2,1.9%,i,1.9%,6.4%,6.8%,7.31µM*
O=C(CN1C(=O)S/C(=C\c2cccc(Cl)c2)C1=O)NC1C=CS(=O)(=O)C1 (stereo not given),-0.7%,?,6.3%,?,9.2µM*,i
COC(=O)[C@@]12C[C@@H](CC(=O)NCC34CC5CC(CC(C5)C3)C4)C(=O)N(Cc3ccco3)C1=CCC(C)(C)C2,20.6µM*,?,?,·,·,14.6µM*
CCCCC(=O)N(C)c1c(CC)nc2c(OCC3CCCCC3)cccn12,?,?,?,·,·,25.9µM*
Cc1ccc(C2=N/C(=C\c3ccc(F)cc3)C(=O)N2)cc1,-0.5%,i,-6.7%,14.6µM*,?,i
COc1ccc(NC(=O)C2=C(C)Nc3ncnn3C2c2ccc(O)cc2)cc1 (stereo not given),·,i,·,·,·,?
COC(=O)[C@]12CCCCC=C1N(Cc1ccc3c(c1)OCO3)C(=O)[C@H](CC(=O)NCCCCc1ccccc1)C2,?,i,?,·,·,16.4µM*
CCc1nnc(NC(=O)CSc2nnc(-c3ccccc3OC)n2-c2ccc(C)cc2)s1,-15.5%,i,-18.0%,3.4%[9.22 µM],-6.8%,i
COCCn1c(=O)[nH]c(=O)c2c1nc(-c1ccc(-c3ccc(Cl)cc3[N+](=O)[O-])o1)n2Cc1ccccc1,?,?,?,?,5.17µM*,23.1µM*
COc1ccc(OC)c(NC(=O)CSc2nnc(-c3ccco3)n2-c2ccccc2)c1,-2.0%,i,-4.7%,3.66µM*,1.3%,?
COc1ccccc1-n1c(-c2ccccc2)c[n+]2c1CCc1ccccc1-2,14.6µM*,3.26µM*,13µM*,-0.1%,15.8%,i
CC(C)n1nc(C(=O)Nc2cccc(S(=O)(=O)NCc3ccco3)c2)c2ccccc2c1=O,-12.8%,?,-6.1%,-0.2%,11.3%,20.6µM*
Nc1nc(NCC2CCCO2)nc(Nc2cccc(F)c2)c1[N+](=O)[O-] (stereo not given),19.2%,i,6.2%,-4.4%,-3.1%,i
Cc1ccc(CSc2nnc3ccc(-c4ccncc4)nn23)cc1,-0.2%,i,-7.9%,-6.1%,13.7%,?
CCOc1cc(NS(C)(=O)=O)c(OCC)cc1NC(=O)c1cccs1,3.5%,?,6.5%,1.3%,6.3%,9.2µM*
Cc1ccc2cc(CN(CCN3CCCC3)C(=O)Nc3ccc(F)cc3)c(=O)[nH]c2c1C,23.1µM*,i,?,-0.2%,24.0%,i
Cc1ccc(O)c(NC(=S)NC(=O)/C=C/c2ccco2)c1,-26.4%,10.3µM*,-22.3%,16.4µM*,10.5%,?
COc1ccccc1NS(=O)(=O)c1cc(NC(=O)c2ccc(Cl)nc2)ccc1N1CCCC1,-1.6%,i,-3.9%,7.9%,10.9%,4.11µM*
CCOC(=O)c1c(Oc2ccc(C(=O)OC)cc2)nnc(-c2ccccc2)c1-c1ccccc1,·,i,·,·,·,i
Cc1ccc(-c2noc(CN(C(=O)COc3cc(C)cc(C)c3C)C(C)C)n2)cc1,·,i,·,·,·,i
